A selection: hits, their analogues and other compounds. The true share with any hit is near 32%.
CYP2C9 inhib: inhibitors of human CYP2C9 | actives 20% (n = 96,000) | CYP2C9 Supersomes, luciferin-H conversion, luminescence | AID 777 | inhibition, % at 5 µM;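 active means blocking of liver enzyme CYP2C9 beyond about 50% at 5 µM, limit read from the data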
PostGolgi ctrl: inhibits growth of the yeast control strain; inhibition, % at 10 µM; efflux-deficient yeast background strain, growth absorbance A615, 16 h; actives 5% (n = 98,000); AID 738
CYP2C19 inhib: blocks human cytochrome P450 2C19; P33261; CYP2C19 Supersomes, luciferin-H EGE luminescence, 30 min; inhibition, % at 5 µM; actives 21% (n = 96,000); AID 778;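 active means CYP2C19 inhibition above a set limit at 5 µM in the primary screen, cut at about 50% in these data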;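 further: plate controls were negative control wells for no effect and 2.5 mM tranylcypromine positive control for full effect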
Target sequence (P33261 whole entry, looked up): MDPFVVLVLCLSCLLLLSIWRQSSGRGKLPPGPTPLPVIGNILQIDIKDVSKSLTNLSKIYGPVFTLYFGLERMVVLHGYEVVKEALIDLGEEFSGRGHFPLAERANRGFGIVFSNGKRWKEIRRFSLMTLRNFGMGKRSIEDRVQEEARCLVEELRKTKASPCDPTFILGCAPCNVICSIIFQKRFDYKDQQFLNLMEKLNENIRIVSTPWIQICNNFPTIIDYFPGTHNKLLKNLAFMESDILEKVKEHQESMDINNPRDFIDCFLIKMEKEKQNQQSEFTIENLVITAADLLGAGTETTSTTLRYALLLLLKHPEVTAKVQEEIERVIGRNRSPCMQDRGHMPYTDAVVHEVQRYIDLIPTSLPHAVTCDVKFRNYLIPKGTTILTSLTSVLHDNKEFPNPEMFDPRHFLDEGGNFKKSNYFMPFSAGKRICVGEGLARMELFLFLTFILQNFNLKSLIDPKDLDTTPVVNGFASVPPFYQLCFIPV
CYP2C19 act: activators of human cytochrome P450 2C19; P33261; recombinant CYP2C19, luciferin-H EGE luminescence; stronger effect = higher value; 0 = fully inhibited enzyme, 1 = untreated enzyme; activation factor at 5 µM; 96,000 tested, under 10 active; AID 1025;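 active means activation factor of at least 2 at 5 µM in the primary screen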;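 further: 0 = wells with 2.5 mM tranylcypromine and 1 = vehicle-only wells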
CYP2C9 act: activators of human CYP2C9 | recombinant CYP2C9, luciferin-H conversion, luminescence; stronger effect = higher value; factor 1 = untreated enzyme, 0 = blocked | activation factor at 5 µM | P11712 | actives 1.4% (n = 96,000);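 active means activation factor of 2 or more for CYP2C9 at a 5 µM dose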;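 further: 0 = sulfaphenazole-blocked wells and 1 = vehicle-only wells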
PostGolgi yeast: growth inhibition of a yeast mutant, post-Golgi transport screen | post-Golgi transport phenotypic cell assay | inhibition, % at 10 µM | actives 0.9% (n = 98,000);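 further: yeast cells grown in 1536-well plates; yeast grown about 18 h at 30C before absorbance read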
* marks the source's active call; other numbers are inactive results; . = no result shown. Unless noted, no stated cut-off is given here; in the data, active means inhibition above about 30%; inactive means the rest.

SMILES | CYP2C9 inhib | PostGolgi ctrl | CYP2C19 inhib | CYP2C19 act | CYP2C9 act | PostGolgi yeast
c1ccc(-c2oc3ncnc(NCCN4CCOCC4)c3c2-c2ccccc2)cc1 | 98* | 92* | 83* | 0.2 | 0 | 15
CC(=O)Nc1c2c(nn1-c1ccc(C)cc1C)CSC2 | -3 | -5 | 12 | 0.9 | 1 | 25
COc1ccc(C(=O)NCCc2nnc(SCC(=O)Nc3ccccc3)n2C)cc1 | 37 | 6 | 12 | 0.9 | 0.6 | 10
COc1ccc(OC)c(S(=O)(=O)N(C)CC(=O)O)c1 | 8 | -1 | 10 | 0.9 | 0.9 | 1
CC1CC(C)CN(S(=O)(=O)c2cccc3cccnc23)C1 (configuration not stated) | -155 | 25 | 68* | 0.3 | 2.5* | -4
COc1ccc(S(=O)(=O)N2CCCC(C(=O)Nc3ccc(OC)c(OC)c3)C2)cc1 (configuration not stated) | -10 | 39* | 2 | 1 | 1.1 | 12
CCNc1nc2c(c(=O)[nH]c(=O)n2C)n1Cc1ccc(F)cc1 | -7 | 0 | -7 | 1.1 | 1.1 | -1
CCC1=Nc2ccccc2NC2=C1C(=O)CCC2 | -27 | 18 | 63* | 0.4 | 1.3 | -36
CCOC(=O)N1CCN(S(=O)(=O)c2ccc3c(c2)SCC(=O)N3)CC1 | -8 | 4 | 3 | 1 | 1.1 | 4
N#Cc1cccc(-n2nnnc2-c2ccc3c(c2)OCO3)c1 | 22 | -1 | 97* | 0 | 0.8 | -6
CN1CSC2=C(C#N)C(c3cccc(OCc4ccccc4)c3)CC(=O)N2C1 (configuration not stated) | 84* | 1 | 18 | 0.8 | 0.2 | -7
CCc1ccc(NC(=O)Cn2nc(C(F)(F)F)c3c2CCC3)cc1 | . | 8 | . | . | . | -11
O=C(Cn1nnc2ccccc2c1=O)NCc1ccco1 | 18 | 17 | 2 | 1 | 0.8 | -1
O=C(COc1ccccc1)Nc1ccccc1C(=O)NCc1ccco1 | 64* | 13 | 58* | 0.4 | 0.4 | -5
CCN1C(=O)C2C(C1=O)N1C(c3cccs3)C3C(=O)N(CC)C(=O)C3N1C2c1cccs1 (configuration not stated) | -2 | 0 | 1 | 1 | 1 | 11
CC(C)(C)c1nc(CN2CCOCC2)ccc1O | -6 | 7 | 60* | 0.4 | 1.1 | 4
CC1Cc2nc(SCC(=O)OCc3ccccc3)n(C)c(=O)c2S1 (configuration not stated) | 77* | 8 | 87* | 0.1 | 0.2 | -1
CSc1nc(NCCOCCO)c2sc3nc(-c4ccco4)c4c(c3c2n1)CCC4 | 63* | -1 | 27 | 0.7 | 0.4 | -3
CCOc1ccccc1C(=O)NC1CC2CCCC(C1)N2Cc1nnnn1Cc1ccco1 (configuration not stated) | 98* | -2 | 88* | 0.1 | 0 | -7
CCCSc1nnc(Cn2c(=O)sc3ccccc32)n1-c1ccccc1 | 68* | 3 | 82* | 0.2 | 0.3 | 0
CCOC(=O)c1[nH]c2ccc(OC)cc2c1NC(=O)CN1CCSCC1 | 59* | 10 | 76* | 0.2 | 0.4 | 7
CC1(C)CC(=O)C=C(NCCN2CCN(C(=O)Nc3ccc(Cl)c(Cl)c3)CC2)C1 | 30 | 4 | 66* | 0.3 | 0.7 | -3
COC(=O)c1ccc(OCC(=O)Nc2nn(-c3ccccc3)nc2C(N)=O)cc1 | 0 | 0 | -7 | 1.1 | 1 | 5
CCOC(=O)c1ccc2c(c1)nc(SCC(=O)c1ccco1)n2CC | 69* | -1 | 21 | 0.8 | 0.3 | -7
O=C1CC(N2CCC(c3nc4ccccc4o3)CC2)C(=O)N1c1cc(Cl)cc(Cl)c1 (configuration not stated) | 78* | 13 | 33 | 0.7 | 0.2 | 4
SMILES | CYP2C9 inhib | PostGolgi ctrl | CYP2C19 inhib | CYP2C19 act | CYP2C9 act | PostGolgi yeast
O=C1OCCC1Sc1nc2ccccc2n1-c1ccccc1 (configuration not stated) | 66* | 6 | 69* | 0.3 | 0.3 | -2
CN(c1ccc(OCc2nnc(-c3ccccc3)o2)cc1)S(=O)(=O)c1ccccc1 | 98* | 6 | 94* | 0.1 | 0 | -1
O=C(O)CCC(=O)Nc1nc2nc(-c3ccccc3)cc(-c3ccccc3)n2n1 | 6 | -4 | 0 | 1 | 0.9 | -7
COCCNC(=O)C(c1ccc(C)o1)N(C(=O)c1snc(C(N)=O)c1N)c1ccc(C)cc1 (configuration not stated) | 16 | 7 | 14 | 0.9 | 0.8 | -4
COC(=O)C1CSC(C(=O)OC)N1C(=O)Nc1ccc(Cl)c(Cl)c1 (configuration not stated) | 67* | 2 | 61* | 0.4 | 0.3 | 15
CC(=O)NCc1ccc(C(=O)CSc2nnc(-c3ccncc3)n2Cc2ccccc2)o1 | . | 12 | . | . | . | 0
CCCn1c(NC(=O)c2cccc(S(=O)(=O)N3CCCC3)c2)nc2ccccc21 | 40 | 36* | 37 | 0.6 | 0.6 | -8
Cc1ccccc1NC(=O)CSc1[nH]c(=O)cc(C)c1C#N | 81* | 10 | 63* | 0.4 | 0.2 | 0
CCOC(=O)C1CCN(C(=O)c2cccnc2)CC1 | -2 | -6 | 29 | 0.7 | 1 | 10
CCc1cc(/C(Cc2ccccn2)=N\O)c(O)cc1O | 62* | 3 | 46 | 0.5 | 0.4 | 1
CC(C)(C)CC(=O)NC(=S)Nc1ccccc1C(F)(F)F | 52* | 20 | 41 | 0.6 | 0.5 | 8
CCC1CCCCN1Cc1ccc(OC)c(C)c1C (configuration not stated) | 6 | -1 | 18 | 0.8 | 0.9 | -2
Cc1ccc(S(=O)(=O)NC2CCCC(C(=O)O)C2)cc1 (configuration not stated) | -13 | 16 | -13 | 1.1 | 1.1 | -11
O=C(OCC(=O)N1CCC(Cc2ccccc2)CC1)c1ccc[nH]c1=O | 14 | 23 | 1 | 1 | 0.9 | -6
Nc1cc(=O)[nH]c(SCC(=O)Nc2cc(Cl)cc(Cl)c2)n1 | 32 | 17 | 6 | 0.9 | 0.7 | -10
Cn1cc(SCC(=O)NCC2CCCO2)c2ccccc21 (configuration not stated) | -120 | 9 | 36 | 0.6 | 2.2* | -13
CCCc1cc(=O)[nH]c(Nc2cc(OC)ccc2OC)n1 | 43 | 8 | 3 | 1 | 0.6 | 3
CCOC(=O)c1c(C(F)(F)C(F)(F)C(F)(F)C(F)(F)F)n[nH]c1C | 92* | 12 | 95* | 0.1 | 0.1 | 25
COc1ccc(Cl)cc1S(=O)(=O)n1cnc2ccccc21 | 31 | 1 | 78* | 0.2 | 0.7 | 3
CCOc1ccc2nc(NC(=O)CSc3nnc(-c4ccncc4)n3CC3CCCO3)sc2c1 (configuration not stated) | 38 | . | 25 | 0.8 | 0.6 | .
COc1ccccc1CNC(=O)c1csc(Cc2ccc(Cl)cc2)n1 | 56* | 56* | 60* | 0.4 | 0.4 | -3

Compound activity from PubChem BioAssay.
